Compound activity: PubChem BioAssay, National Center for Advancing Translational Sciences (NCATS)
ALOX12 inhib: inhibitors of human 12-lipoxygenase (ALOX12); Potency, µM (doses to about 57.1 µM), without a hit: at the highest dose activity change, negative = inhibition, actives largely listed as inhibitors; purified 12-hLO, xylenol orange hydroperoxide absorbance; AID 1452; P18054; 0.12% of 150,000 active; further: potency means the concentration at half of the fitted maximal effect; nearly all actives have a fitted effect of over 55% in size
Target sequence (P18054 whole entry, looked up): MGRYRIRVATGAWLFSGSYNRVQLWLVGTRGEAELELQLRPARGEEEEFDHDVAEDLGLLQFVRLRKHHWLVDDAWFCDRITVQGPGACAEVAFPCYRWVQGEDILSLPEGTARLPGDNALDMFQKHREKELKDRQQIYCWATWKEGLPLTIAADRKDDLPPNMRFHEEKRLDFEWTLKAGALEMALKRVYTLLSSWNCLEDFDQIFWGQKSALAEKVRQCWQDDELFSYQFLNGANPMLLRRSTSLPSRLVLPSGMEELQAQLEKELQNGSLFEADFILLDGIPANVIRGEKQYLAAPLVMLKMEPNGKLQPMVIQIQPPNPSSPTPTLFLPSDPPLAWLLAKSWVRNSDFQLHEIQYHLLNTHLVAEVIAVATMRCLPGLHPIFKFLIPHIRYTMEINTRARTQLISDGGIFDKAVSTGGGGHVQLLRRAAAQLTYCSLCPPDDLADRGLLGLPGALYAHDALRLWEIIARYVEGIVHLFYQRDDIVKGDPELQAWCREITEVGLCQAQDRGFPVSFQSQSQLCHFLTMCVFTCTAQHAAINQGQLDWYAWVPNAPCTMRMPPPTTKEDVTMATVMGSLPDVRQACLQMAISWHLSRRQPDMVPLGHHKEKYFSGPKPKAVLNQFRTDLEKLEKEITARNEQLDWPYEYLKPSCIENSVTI
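150 nM 12hLO, 25 mM Hepes pH 7.0 + 0.01% Triton X-100; cpd preinc 15 min RT; 40 uM arachidonic acid, 30 min RT; Fe-XO 30 min; A573/A405 ratio as read-out.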
ALDH1A1 block: blocks purified human ALDH1A1 activity; P00352; Purified ALDH1A1, NADH fluorescence, propionaldehyde substrate; Potency, µM (titrated, usually from 75.3 µM), inactives show at the top dose activity, negative = inhibition, actives largely listed as inhibitors; 7.3% of 220,000 active; AID 1030; active means well fitted inhibition curve with a large enough effect, not every such curve was filed as active; inconclusive means small, poorly fitted or top-dose-only effect, or another doubt; inactive means no such curve, though single readings can be large or run the other way;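 further: potency means the concentration at half of the fitted maximal effect; plate controls were no enzyme wells and a reference inhibitor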
PNC inhibitor: blocks assembly of the perinucleolar compartment | AID 2417 | PC3M PTB-GFP, PNC prevalence imaging, 16 h; stronger effect = lower value | activity change (PNC), negative = inhibition, % at 10 µM | 3.1% of 140,000 active;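 active means readout at or below -70, meaning at least 70% loss of cells showing the perinucleolar compartment, a nuclear body marking cancer cells; inconclusive means readout between -30 and a set limit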;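 further: plate controls were DMSO wells for no effect and camptothecin positive control wells for full effect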
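Compounds are pinned in duplicate onto adhered PC3M cells stably expressing GFP-tagged PTB and incubated 16 h at 37 C. Cells are then fixed, nuclei stained with Hoechst, and PNC-positive cells counted.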
IMPase Li inh: IMPase inhibition in cells with lithium potentiation; Potency, µM (highest dose often 59.4 µM), for the others: at the highest dose activity, negative = IMPase inhibition, actives largely listed as inhibitors; AID 1457; 0.35% of 210,000 active; CHO-M1 cells, IP1 TR-FRET (IP-One), carbachol + lithium;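 further: IP1 builds up when IMPase is blocked and the TR-FRET signal falls; potency means the concentration at half of the fitted maximal effect; plate controls were basal vehicle for no effect and high inhibitor control for full effect; nearly all actives have a fitted effect of over 50% in size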
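Test compounds were applied to CHO-M1 cells previously cultured for 16–30 h at 2000 per well. A small lithium amount accompanied them; after 30 min at 37C, IP1 was quantified by TR-FRET.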
HPGD block: blocks human HPGD enzyme activity | purified HPGD, NADH fluorescence kinetic, PGE2 substrate | 4.3% of 150,000 active | P15428 | AID 894 | Potency, µM, without a hit: at the top dose activity change, negative = inhibition, hits mostly inhibitors; active means well fitted inhibition curve with a large enough effect, not every such curve was filed as active; inconclusive means small, poorly fitted or top-dose-only effect, or another doubt; inactive means no such curve, though single readings can be large or run the other way; further: potency means the concentration at half of the fitted maximal effect
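NADH formation kinetics: reaction with 30 uM PGE2 and 1 mM NAD+ (final), 20 nM enzyme, Tris-HCl pH 8 with Tween 20, after 15 min compound preincubation at room temperature. Fluorescence change, last versus first of five reads.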
IMPase cell inh: IMPase inhibition in cells | AID 901 | CHO-M1 cells, IP1 accumulation, HTRF TR-FRET ratio | 120,000 tested, under 10 active | inhibition (IP1 accumulation), % at 46.1 µM; active means well fitted curve in the direction sought with a large enough effect in the signal ratio, not every such curve was filed as active; inconclusive means small, poorly fitted or top-dose-only effect, or a change in a side signal; inactive means no such curve, though single readings can be large or run the other way; the % refers to the signal ratio;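 further: cells stimulated with carbachol in lithium chloride buffer; plate controls were DMSO basal wells for no effect and reference inhibitor wells for full effect; higher means more IMPase inhibition seen as more IP1 and lower FRET ratio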
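CHO-M1, 2000 cells/well, cultured 16–30 h; cpd up to 46 uM; carbachol (50 uM solution, stimulation buffer w/ 50 mM LiCl, pH 7.4), 30 min 37C; IP-One TR-FRET, 10 min RT; Ex 320/Em 665, 620; Hill-fit AC50.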
Starred values were filed as active, the others as inactive; ? = inconclusive; . = not tested or not shown; [ ] = dose if it differs, or a comment. The list is not random: actives were taken first. Their share in the collection is about 11%. Unless noted, the call rests on the fitted dose curve; in most records, active means well fitted curve in the direction sought with a large enough effect; inconclusive means small, poorly fitted or top-dose-only effect, or another doubt; inactive means no such curve, though single readings can be large; an effect the other way counts as inactive or inconclusive. Unless noted, on the % scale 0 is the no-effect control and ±100 the full control effect.

SMILES	ALOX12 inhib	ALDH1A1 block	PNC inhibitor	IMPase Li inh	HPGD block	IMPase cell inh
CC(=O)NC1C(=O)N=C(SCC(=O)Nc2cccc(Cl)c2)NC1=O (stereo not given)	.	28µM*	.	6%	.	.
CCCn1c(N)c(C(=O)CSc2nnc(Cc3ccccc3)o2)c(=O)n(C)c1=O	29%	4%	-100*	26%	-10%	13
O=c1c(-c2ccccc2)nc2cnc(N3CCNCC3)nc2n1Cc1cccs1	4%	?	.	13%	?	.
COc1ccc(CNC(=O)c2cccs2)cc1	-9%	?	-100*	-22%[38.3 µM]	14µM*	0
O=[N+]([O-])c1cc2c(c(CSc3nnc(Nc4ccccc4)s3)c1)OCOC2	5%	-1%	34	53%[38.3 µM]	-20%	10
COC(=O)COc1ccc(S(=O)(=O)NCCC2=CCCCC2)cc1C	-10%	-6%	-11	-4%[38.3 µM]	-1%	-2
CCOc1ccc(-n2c(C)cc(/C=N/NC(=O)C(N)=O)c2C)cc1	.	?	.	4%	.	.
CCOc1ccccc1C(=O)Nc1cccc(-c2ccc3nncn3n2)c1	.	?	.	14%	.	.
c1ccc(-c2csc(NNC3=NCCCCC3)n2)cc1	?	32µM*	-23	38%[38.3 µM]	?	11
COC(=O)c1ccccc1NC(=O)CSc1nnc(-c2ccc(C)cc2)o1	2%	-6%	237	2%	-11%	-6
COc1ccc(-c2nc3cnc(OC)nc3n(CCC#N)c2=O)cc1	.	-15%	.	-11%	.	.
Cc1cccc(NC(=O)/C(C#N)=C/c2ccco2)c1	.	.	.	.	.	-2
CCC[C@@H]1C[C@@H](C(=O)N[C@@H]([C@H]2O[C@H](SC)[C@H](O)[C@@H](O)[C@H]2O)[C@@H](C)O)N(C)C1	7%[0.00818 µM]	6%	.	-11%	-6%	.
CC(C)Cn1c(C(C)C)nc([N+](=O)[O-])c1Sc1ccc(Cl)cn1	-13%	22µM*	?	4%	-22%	?
O=C(COc1ccccc1)NCC(=O)N/N=C/c1ccco1	-5%	12µM*	-121*	-3%	?	.
Cc1nnc(SCc2nnc(-c3cccs3)o2)n1C	.	-2%	.	-12%	.	.
O=C(CCC1CCCCC1)NC1=NCCS1	-1%	-8%	-89*	-3%	-6%	.
CCN(CC)CCOC(=O)c1cc(Cl)c(N)cc1OC	-1%	-2%	.	10%	-4%	7
CCc1ccc(-c2nc(C(N)=O)c3[nH]c(=O)n(-c4ccccc4OC)c3n2)cc1	-3%	?	-106*	9%[38.3 µM]	?	10
CCNC(=S)Nc1ccc(Cl)cc1	4%	2%	17	-5%	0%	.
NCCC1([N+](=O)[O-])CCNCC1	6%[11.4 µM]	12%[13.5 µM]	.	3%	-3%	.
O=C(N=C1c2ccccc2CN1c1ccc(F)cc1)c1ccc(Cl)nc1	1%	28µM*	-28	12%	-7%	12
CCN1CCN(c2nc3c(C)cccn3c(=O)c2/C=C(\C#N)S(=O)(=O)c2ccccc2)CC1	2%	22µM*	?	-4%[38.3 µM]	-12%	-2
CCCNC(=O)COc1ncnc2sccc12	.	-3%	.	6%	.	.
CN1CCC/C1=C1/C(=O)N(c2ccccc2)N=C1NC(=O)Nc1cccc(Cl)c1	.	-1%	.	1%	.	.
SMILES	ALOX12 inhib	ALDH1A1 block	PNC inhibitor	IMPase Li inh	HPGD block	IMPase cell inh
O=C1[C@H]2[C@H]3[C@H](O)[C@H](O)C/C(=N/OC[C@@H](O)COCc4ccco4)[C@@H]3CC[C@@H]2C(=O)N1c1cccc(Oc2ccccc2)c1	.	-9%[13.5 µM]	.	.	.	.
COc1cc(NC(=S)N2CCN(C(=O)c3ccco3)CC2)c(OC)cc1Cl	-8%	25µM*	-22	9%	32µM*	-13
O=C(O)CCN=C1CCCc2ccccc2N1	3%	32µM*	8	6%[38.3 µM]	-13%	-1
O=C1C[C@H]2C(=O)[C@@H]1[C@@H](C(=O)O)[C@H]2C(=O)O	2%[11.4 µM]	8%[13.5 µM]	.	-4%	-6%	.
O=C(NCC1CCCO1)C1CCC(=O)N1Cc1ccc(F)cc1 (stereo not given)	2%	5%	-16	1%[38.3 µM]	-8%	0
COc1ccc(NC2=C(NCCO)C(=O)c3ccccc3C2=O)cc1	-9%	11µM*	?	38%	-18%	.
O=C(Nc1cc(Cl)ccn1)C1CCN(S(=O)(=O)c2cccs2)CC1	-3%	8.9µM*	-14	5%[38.3 µM]	-3%	10
C=CCn1c(C(c2ccccc2)c2ccccc2)n[nH]c1=S	-1%	6%	-3	-3%	25µM*	.
COCCn1c(=S)[nH]c2cc(C(=O)NC(C)C)ccc2c1=O	-1%	0.18µM*	28	?	-12%	2
NC(C(=O)O)[C@H](O)C(=O)O (stereo not given in full)	.	?	.	-5%	.	.
CC1=NOC(=O)/C1=C\c1ccc2c(c1)OCO2	.	13µM*	.	-2%	.	.
Cc1ccc(OCc2ccc(C(=O)N3CCOCC3)cc2)cc1C	-6%	0%	?	31%[38.3 µM]	25µM*	12
COc1ccc(NS(=O)(=O)c2ccc3nc(COc4ccc5ccccc5c4)[nH]c3c2)cc1	-4%	-5%	?	.	.	9
CCOc1ccc(N=Nc2c(=O)[nH]n3c(=O)c4c([nH]c23)CCCC4)cc1	0%	4%	-28	7%	?	.
Cc1cccc(C(=O)NC(=S)N2CCc3ccccc3C2)c1	-29%	?	-82*	-4%	-19%	.
CC1Cc2ccccc2N1C(=O)CSc1nnnn1C (stereo not given)	3%	-4%	47	26%[38.3 µM]	3%	-6
Cc1ccc2[nH]c(=O)c(CN(Cc3cccs3)S(=O)(=O)c3ccc4c(c3)OCCO4)cc2c1	0%	25µM*	?	9%	-28%	.
COc1ccc(-c2csc(NC(=O)CSc3nnc(Nc4ccccc4C)s3)n2)cc1	.	25µM*	.	-4%	.	.
CC(=O)c1ccc(NCCC(=O)c2ccccc2)cc1	.	6.3µM*	.	-1%	.	.
CC(C)C[C@H](N)C(=O)O	2%[11.4 µM]	6%[13.5 µM]	.	-14%	-2%	.
O=C1c2cccc3cccc(c23)C(=O)N1CCCN(C(=O)c1cccs1)c1cccc(F)c1	4%	?	58	-2%	?	.
O=S(=O)(Nc1ccc(Cc2ccncc2)cc1)c1ccc(Br)s1	-12%	8%	-6	11%[38.3 µM]	-23%	11
Cc1ccc(-c2nc3nc(C)cc(N4CCN(c5cc(Cl)ccc5C)CC4)n3n2)cc1	.	.	.	.	.	16
